From PubChem BioAssay (NCI)
Compounds without any hit were thinned out: in the full panel of roughly 83,000, 20% have a hit.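 In brief: 96-well plates, 48 h treatment, single concentration, percent growth endpoint.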 A number with no mark means an inactive call. Activity calls are given as the source filed them. How the source made its calls: active means growth percent below 10; inactive means the rest.

What follows are molecules tested on MDA-MB-468 breast (assay: NCI-60 one-dose screen, 48 h (100 = growth as untreated, 0 = no growth, -100 = all killed)). Conditions: 10 µM unless noted.

Q: `O=C(COc1ccc(/C=C2\SC(=O)NC2=O)cc1)Nc1ccc(C(=O)/C=C/c2cc3ccccc3nc2Cl)cc1` was tested. Which growth did it give?
A: 20.6%

Q: For `CCn1c2ccc(/C=N/NS(=O)(=O)CCN(C)C)cc2c2cc(/C=N/NS(=O)(=O)CCN(C)C)ccc21`, which growth is on record?
A: 92.9%

Q: `Cc1ccc(/C=C(\C#N)n2nnc3cc(Cl)c(Cl)cc32)cc1` was tested. Which growth did it give?
A: 22.3%

Q: Which growth does the source give for `CCCCCCCCn1ccc2cc(NC(=O)CN=[N+]=[N-])ccc21` here?
A: 105%

Q: `CC(=O)[C@@H]1CC[C@]2(C(=O)n3ccnc3)CC[C@]3(C)[C@H](CC[C@@H]4[C@@]5(C)Cc6c([nH]c7ccccc67)C(C)(C)[C@@H]5CC[C@]43C)[C@@H]12` was tested. Which growth did it give?
A: 90.8%

Q: `COc1ccc(CNc2ccc3nc(CCC4CCCCC4)[nH]c3c2)cc1` was tested. Which growth did it give?
A: 39.1%

Q: With `CSC1=Nc2c(c(C)c(-c3ccccc3)n2CCCCl)C2=NC(=O)CN12` as the molecule, how does the growth read?
A: 47.3%

Q: How did the growth turn out when `COCCn1cc(-c2nc(-c3cc4cccnc4n3C)cs2)c2ccccc21` was run?
A: -16.1% (active)

Q: How did the growth turn out when `O=C(/C=C/c1cccc(O)c1)c1cccc(-n2cc(-c3ccc4ccccc4c3)[nH]c2=O)c1` was run?
A: -79.7% (active)

Q: With `CCCc1cc2c(cc1CN(Cc1cc3c(cc1CCC)OCO3)C(=N)OCC)OCO2` as the molecule, how does the growth read?
A: 60.8%

Q: For `COc1ccc(C(=O)CC(CC(=O)c2ccc(OC)cc2)c2c(C)nn(-c3ccccc3)c2Cl)cc1`, which growth is on record?
A: 96.4%

Q: Which growth does the source give for `Cc1ccccc1CNc1ccc(N2CCOCC2)cc1` here?
A: 97.8%

Q: `CCN1CCN(C(=O)[C@@]2(C)CC[C@]3(C)CC[C@]4(C)C(=CC(=O)[C@@H]5[C@@]6(C)CC[C@H](OCCC#N)C(C)(C)[C@@H]6CC[C@]54C)[C@@H]3C2)CC1` was tested. Which growth did it give?
A: 90.9%

Q: `O=C(NNc1nc2cc(F)c(F)cc2n2cccc12)c1ccncn1` was tested. Which growth did it give?
A: -25.6% (active)

Q: With `COCCCNc1nc(NC(=O)c2cc(OC)cc(OC)c2)cc(-c2cccnc2)n1` as the molecule, how does the growth read?
A: 94.8%

Q: With `CC1(C=O)NC(=O)NC1=O` (stereo not given) as the molecule, how does the growth read?
A: 101%

Q: Which growth does the source give for `C#C[C@@]1(O)[C@@H](CO)O[C@@H](n2cc(Br)c3c(Cl)ccnc32)[C@@H]1O` here?
A: 14%

Q: Which growth does the source give for `CC1=C(C(=O)Nc2ccc(F)cc2)C(c2ccc(Cl)cc2)C2=C(CC(C)(C)CC2=O)N1` (stereo not given) here?
A: 89.4%

Q: For `CCCCCCOc1ccc(/C=N/NC(N)=S)cc1`, which growth is on record?
A: 66.9%

Q: Which growth does the source give for `c1ccc(Cn2cnc3ccc(-c4nc(-c5ccc6c(c5)ncn6C5CCCCC5)cn5ccnc45)cc32)cc1` here?
A: -35.7% (active)

Q: With `NC(=S)N/N=C(/CCN1CCCC1)CC(C1=C(O)C2=CCCCC2OC1=O)c1ccccc1` (stereo not given) as the molecule, how does the growth read?
A: 17.9%

Q: With `O=C1Nc2ccc(F)cc2/C1=C/c1nc(-c2ccc(F)cc2)n2ccccc12` as the molecule, how does the growth read?
A: 113%

Q: Which growth does the source give for `Cc1ccc(-c2csc(N/N=C/c3nc4ccccc4n3C3CC3)n2)cc1` here?
A: 98.5%

Q: `CNC(=O)c1cc(Oc2ccc3nc(NC(=O)c4ccc5ncccc5c4)sc3c2)ccn1` was tested. Which growth did it give?
A: 73.7%

Q: `CCn1cc(C(=O)NN=C2CCCCCC2)c(=O)c2ccc(C)nc21` was tested. Which growth did it give?
A: 85.9%

Q: For `Cc1nc(N2CCOCC2)sc1S(N)(=O)=O`, which growth is on record?
A: 97%

Q: With `CCCCNc1nc(NN2C(=O)c3cccc4cccc(c34)C2=O)nc(-n2cnc3ccccc32)n1` as the molecule, how does the growth read?
A: 92.7%

Q: With `CC1(C)CC[C@]2(CO)CC[C@]3(C)[C@H](CC[C@@H]4[C@@]5(C)CC[C@H](O)C(C)(C)[C@@H]5CC[C@]43C)[C@H]2[C@H]1O` as the molecule, how does the growth read?
A: 101%

Q: `O=C1C(Cl)=C(Cl)C(=O)c2c1nc1n2CCCC1` was tested. Which growth did it give?
A: 96.7%

Q: For `O=C(Nc1ccc2c(O)cc(S(=O)(=O)O)cc2c1)c1ccc([N+](=O)[O-])cc1`, which growth is on record?
A: 95.4%

Q: How did the growth turn out when `Nc1n[nH]c2cccc(C#Cc3cccc(C(=O)Nc4ccc(CN5CCOCC5)c(C(F)(F)F)c4)c3)c12` was run?
A: 66%

Q: For `COc1ccc(/C(C)=C(\c2ccc(Cl)cc2)c2ccc(OCCCN(C)C)cc2)cc1`, which growth is on record?
A: 82.7%

Q: With `CCn1c2ccccc2c2ccc(C(C)=O)cc21` as the molecule, how does the growth read?
A: 104%

Q: Which growth does the source give for `Oc1c(Cl)cc(Cl)c2ccc(Cn3cc(-c4cc(C(F)(F)F)cc(C(F)(F)F)c4)nn3)nc12` here?
A: 18.6%

Q: `Nc1nonc1-c1nc2ccccc2n1CC(=O)Nc1ccc2c(c1)COC2=O` was tested. Which growth did it give?
A: 26.2%

Q: For `O=c1n(C2OC(CO)C(O)C2O)ccc2nccn12` (stereo not given), which growth is on record?
A: 122%

Q: Which growth does the source give for `[B-][N+](CC)(CC)c1ccccc1` here?
A: 104%

Q: How did the growth turn out when `Oc1ccccc1-c1nnc(SCc2ccc(O)c3ncccc23)n1-c1ccccc1` was run?
A: 0.833% (active)

Q: For `CCCCCC(=O)N1c2ccccc2NC2=C(C(=O)CC(c3ccc(OC)c(OC)c3)C2)C1c1ccc(C(F)(F)F)cc1` (stereo not given), which growth is on record?
A: 14.2%

Q: For `C[C@H]1[C@H]2[C@H]3CC[C@@H]4[C@@]5(C)C/C(=C/c6cccnc6)C(=O)C(C)(C)[C@@H]5CC[C@@]4(C)[C@]3(C)CC[C@]23CO[C@]1(C)[C@@H](C(=O)/C=C\c1cccnc1)C3`, which growth is on record?
A: -5.83% (active)
